# Laboratory results from PubChem BioAssay.
# Target: Albumin (Bos taurus) (UniProt P02769)
# Assay: compounds binding labelled BSA control protein – biochemical, small-molecule microarray, Alexa647 label, 635/667 nm fluorescence, artefact control for SMM control protein annotation, profiling panel (AID 1118);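 further: score merges 667 nm emission intensity and signal-to-noise per printed compound spot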
# Conditions: BSA-A647 binding, fluorescence 635 nm, higher = more signal
# Chain of Albumin (Bos taurus) (P02769 whole entry, looked up): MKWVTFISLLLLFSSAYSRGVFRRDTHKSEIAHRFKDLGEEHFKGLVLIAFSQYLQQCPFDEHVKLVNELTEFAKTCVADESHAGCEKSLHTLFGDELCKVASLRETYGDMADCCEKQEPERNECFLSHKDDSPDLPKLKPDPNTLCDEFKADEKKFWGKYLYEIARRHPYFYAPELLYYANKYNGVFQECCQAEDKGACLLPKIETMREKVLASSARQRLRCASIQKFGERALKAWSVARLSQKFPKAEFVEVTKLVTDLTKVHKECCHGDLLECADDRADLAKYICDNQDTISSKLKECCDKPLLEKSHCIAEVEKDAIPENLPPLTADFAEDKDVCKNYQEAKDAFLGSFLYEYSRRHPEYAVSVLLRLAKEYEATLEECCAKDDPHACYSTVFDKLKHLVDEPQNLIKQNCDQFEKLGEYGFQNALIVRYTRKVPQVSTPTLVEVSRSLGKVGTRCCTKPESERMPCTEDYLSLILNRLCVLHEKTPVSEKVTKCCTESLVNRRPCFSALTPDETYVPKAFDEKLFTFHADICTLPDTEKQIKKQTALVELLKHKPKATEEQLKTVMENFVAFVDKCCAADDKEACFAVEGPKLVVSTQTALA
row,SMILES,composite z-score
1,COCCOC(=O)N1C(=O)[C@@]2(c3ccccc31)[C@H](c1ccc(O)cc1)N1[C@H](c3ccccc3)[C@H](c3ccccc3)OC(=O)[C@H]1[C@@H]2C(=O)Nc1nc2ccccc2s1,0.827
2,NC(=O)NCC#Cc1ccc2c(c1)[C@]1(C(=O)N2)[C@H](C(=O)Nc2nc3ccccc3s2)[C@H]2C(=O)O[C@H](c3ccccc3)[C@H](c3ccccc3)N2[C@@H]1c1ccccc1OCCO,0.46
3,COCCOC(=O)N1C(=O)[C@@]2(c3ccccc31)[C@H](c1ccccc1OCCO)N1[C@H](c3ccccc3)[C@H](c3ccccc3)OC(=O)[C@H]1[C@@H]2C(=O)N1CCN(c2ncccn2)CC1,0.493
4,COC(=O)[C@@]1(Cc2ccc(F)cc2)[C@H]2c3cc(C(=O)N4CCCC4)n(CCCNc4ncc(C(F)(F)F)cc4Cl)c3C[C@H]2CN1C(=O)c1ccccc1,0.357
5,CC(C)C[C@@H]1NC(=O)[C@@H]2C[C@H](C(=O)NCc3ccc(F)cc3)[C@H](c3cccc(OCCO)c3)N2C1=O,-0.972
6,C=CCC(OC(C)=O)[C@@H]1[C@@H](N(Cc2cc3ccccc3o2)C(=O)c2cccc3ccccc23)c2cc(OCCCO)ccc2N1C(=O)c1ccc(-c2ccccc2)cc1 (stereo partly specified),0.236
7,C#C[C@H](O[Si](C#Cc1ccc(Oc2ccccc2)cc1)(C(C)C)C(C)C)c1ccccc1,0.687
8,O=C1N[C@@H](Cc2ccccc2)C(=O)N2[C@@H]1C[C@@H](C(=O)O)[C@H]2c1cccc(OCCO)c1,0.0429
9,COCCCNC(=O)[C@@]1(C)c2ccccc2C(=O)N(C(C)C)[C@H]1c1ccc(CO)cc1,-0.106
10,C=CCN1C(=O)[C@@]2(Cc3ccccc31)N=C(c1ccc(OCCCO)cc1)O[C@H]2c1ccccc1,-0.519
11,CN(C)CCCCCCNC(=O)[C@H]1C[C@H]2C(=O)N[C@@H](CCCCN)C(=O)N2[C@H]1c1cccc(OCCO)c1,0.733
12,COc1cc2c(cc1OC)CN(C(=O)[C@H]1[C@@H]3C(=O)O[C@@H](c4ccccc4)[C@@H](c4ccccc4)N3[C@@H](c3ccc(O)cc3)[C@]13C(=O)Nc1ccccc13)CC2,-0.134
13,C=CC1(C(=O)OC)CC=C(C(=O)OC)CC1 (stereo unspecified),0.714
14,CCCC=C(CCC)[C@@H](NC(=O)c1cccs1)c1ccc(C(F)(F)F)cc1,0.868
15,C=CCNC(=O)[C@@H]1[C@H]2C(=O)O[C@H](c3ccccc3)[C@H](c3ccccc3)N2[C@H](c2ccccc2OCCO)[C@@]12C(=O)N(C(=O)OCCOC)c1ccccc12,0.236
16,COC(=O)C[C@H]1O[C@]2(C(=O)N(C)c3ccccc32)[C@@H](C)[C@@H]1[Si](C)(C)F,-0.255
17,C=CCOC(=O)[C@@H]1[C@H]2C(=O)O[C@H](c3ccccc3)[C@H](c3ccccc3)N2[C@H](c2ccc(OCCOC(=O)[C@@H]3C[C@@H]4C(=O)NCC(=O)N4[C@@H]3c3ccc(O)cc3)cc2)[C@@]12C(=O)Nc1ccc(I)cc12,0.471
18,COc1ccc(CCNC(=O)[C@@]2(C)c3ccccc3C(=O)N(C(C)C)[C@H]2c2ccc(CO)cc2)cc1,0.252
19,C=C(CC1([C@@H](NP(=O)(c2ccccc2)c2ccccc2)[C@H]2C[C@@H]2CCCC)CC1)c1ccccc1,0.844
20,COC(=O)[C@H](Cc1ccccc1)N1CC2=C[C@@H](C3CC3)n3c(=O)n(C)c(=O)n3[C@H]2[C@@H]1[C@@H](O)Cc1ccccc1,0.503
21,C=C(/C(=C/C[C@H](OC(C)=O)c1ccc(CO)o1)c1cc(C(=O)OC)ccc1OC)C(C)C,0.222
22,[N-]=[N+]=Nc1ccccc1[C@H]1OC(c2ccc(OCCCO)cc2)=N[C@@]1(CCS(=O)(=O)c1ccccc1)C(N)=O,0.485
23,COc1cc2c(cc1OC)CN(C(=O)[C@@H]1[C@H]3C(=O)O[C@H](c4ccccc4)[C@H](c4ccccc4)N3[C@H](c3ccccc3OCCO)[C@@]13C(=O)Nc1ccc(C#CCCO)cc13)CC2,0.641
24,C[N+](C)(C)CCCCNC(=O)[C@@H]1C[C@@H]2C(=O)N[C@@H](Cc3ccccc3)C(=O)N2[C@@H]1c1cccc(OCCO)c1,-0.634
25,COCCOC(=O)N1C(=O)[C@@]2(c3cc(C#CCC(C(=O)OC)C(=O)OC)ccc31)[C@H](C(=O)Nc1nc3ccccc3s1)[C@H]1C(=O)O[C@H](c3ccccc3)[C@H](c3ccccc3)N1[C@@H]2c1ccccc1OCCO,0.893
26,CCC[C@@H]1C[C@@]1(CCC)[C@@H](NS(=O)(=O)c1cccc2cccnc12)c1ccc(Cl)cc1,0.659
